The whole screen tested about 5,500 compounds, of which about 2,000 (36%) were called active. Not shown: some 18% with an inconclusive outcome. Rule as the data show it: active = normalized growth mostly below about 0.91 (no sharp cut-off); inconclusive = no clear call, values can overlap the other calls; inactive = mostly above about 0.92. The list shows a part of the results.
Assay: chemical genetic growth profiling, strain panel (AID 1159580);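 also: tested at 20 µM; growth read once vehicle control cultures reached saturation at 30 °C; 1 = growth at the plate median or of vehicle wells; lower values mean less growth of the strain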
Conditions: S. cerevisiae deletion strains, growth OD

Measured: normalized growth

COC(=O)C1C(O)CCC2CN3CCc4c([nH]c5ccccc45)C3CC21 (centres undefined)
inactive: locus YAL040C, strain CLN3, stronger effect = lower value 0.997 | locus YCL061C, strain MRC1 (second series), stronger effect = lower value 1.01 | locus YDR363W, strain ESC2, stronger effect = lower value 1 | locus YER002W, strain NOP16, stronger effect = lower value 1.01 | locus YGR078C, strain PAC10, stronger effect = lower value 1.01 | locus YGR229C, strain SMI1, stronger effect = lower value 1.04 | locus YMR307W, strain GAS1, stronger effect = lower value 1.01 | locus YNL153C, strain GIM3, stronger effect = lower value 0.981 | locus YNL175C, strain NOP13, stronger effect = lower value 1.02 | locus YNL197C, strain WHI3, stronger effect = lower value 0.995 | locus YNL224C, strain SQS1, stronger effect = lower value 1 | locus YNL322C, strain KRE1, stronger effect = lower value 1.03 | locus YOR083W, strain WHI5 (second series), stronger effect = lower value 1 | locus YPL241C, strain CIN2, stronger effect = lower value 1.01

— PubChem BioAssay AID1159580 (chemical genetic matrix, 2015)
